# Data: article PMC11062922 (Nature Chemical Biology, 2023)
# Read-outs that look alike come from different tables or passages of the source.
# Target: Q6ZSR9 (human, UniProt Q6ZSR9)
# Settings: read-out: apparent Kd, n = 1
# Chain of Q6ZSR9 (Q6ZSR9 whole entry, looked up): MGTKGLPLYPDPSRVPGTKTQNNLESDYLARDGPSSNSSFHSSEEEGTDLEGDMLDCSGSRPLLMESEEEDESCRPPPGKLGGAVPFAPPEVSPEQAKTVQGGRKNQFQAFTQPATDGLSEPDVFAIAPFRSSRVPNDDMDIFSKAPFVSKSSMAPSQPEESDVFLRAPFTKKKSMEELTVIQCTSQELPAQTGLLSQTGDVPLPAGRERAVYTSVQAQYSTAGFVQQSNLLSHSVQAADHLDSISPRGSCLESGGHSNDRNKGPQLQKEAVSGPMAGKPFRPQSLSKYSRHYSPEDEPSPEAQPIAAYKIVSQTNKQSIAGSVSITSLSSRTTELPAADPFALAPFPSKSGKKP
substance,measurement,setting,value
Lestaurtinib,potency estimated from few doses,"compound concentrations:100 nM and 1000 nM (sheet 'Lestaurtinib' of Supplementary Table 1),run:Lestaurtinib_02496_R1,Plate:MR013",65.5 nM
same,potency estimated from few doses,"compound concentrations:100 nM and 1000 nM (sheet 'Lestaurtinib' of Supplementary Table 1),run:Lestaurtinib_02496_R2,Plate:MR013",59.5 nM
same,potency estimated from few doses,"compound concentrations:100 nM and 1000 nM (sheet 'Lestaurtinib' of Supplementary Table 1),run:Lestaurtinib_02496_R3,Plate:MR013",66.8 nM
same,potency estimated from few doses,"compound concentrations:100 nM and 1000 nM (sheet 'Lestaurtinib' of Supplementary Table 1),run:Lestaurtinib_02566_R2,Plate:MR014",55.7 nM
same,potency estimated from few doses,"compound concentrations:100 nM and 1000 nM (sheet 'Lestaurtinib' of Supplementary Table 1),run:Lestaurtinib_02566_R3,Plate:MR014",80.5 nM
same,potency estimated from few doses,"compound concentrations:100 nM and 1000 nM (sheet 'Lestaurtinib' of Supplementary Table 1),run:Lestaurtinib_02572_R1,Plate:MR015",40.6 nM
same,potency estimated from few doses,"compound concentrations:100 nM and 1000 nM (sheet 'Lestaurtinib' of Supplementary Table 1),run:Lestaurtinib_02572_R2,Plate:MR015",74.4 nM
same,potency estimated from few doses,"compound concentrations:100 nM and 1000 nM (sheet 'Lestaurtinib' of Supplementary Table 1),run:Lestaurtinib_02572_R3,Plate:MR015",48.9 nM
same,potency estimated from few doses,"compound concentrations:100 nM and 1000 nM (sheet 'Lestaurtinib' of Supplementary Table 1),run:Lestaurtinib_02577_R1,Plate:MR016",63.4 nM
same,potency estimated from few doses,"compound concentrations:100 nM and 1000 nM (sheet 'Lestaurtinib' of Supplementary Table 1),run:Lestaurtinib_02577_R2,Plate:MR016",53.4 nM
same,potency estimated from few doses,"compound concentrations:100 nM and 1000 nM (sheet 'Lestaurtinib' of Supplementary Table 1),run:Lestaurtinib_02577_R3,Plate:MR016",59.4 nM
same,potency estimated from few doses,"compound concentrations:100 nM and 1000 nM (sheet 'Lestaurtinib' of Supplementary Table 1),run:Lestaurtinib_02584_R1,Plate:MR017",92.8 nM
same,potency estimated from few doses,"compound concentrations:100 nM and 1000 nM (sheet 'Lestaurtinib' of Supplementary Table 1),run:Lestaurtinib_02584_R2,Plate:MR017",64.9 nM
same,potency estimated from few doses,"compound concentrations:100 nM and 1000 nM (sheet 'Lestaurtinib' of Supplementary Table 1),run:Lestaurtinib_02584_R3,Plate:MR017",79 nM
same,potency estimated from few doses,"compound concentrations:100 nM and 1000 nM (sheet 'Lestaurtinib' of Supplementary Table 1),run:Lestaurtinib_02601_R1,Plate:MR018",49.8 nM
same,potency estimated from few doses,"compound concentrations:100 nM and 1000 nM (sheet 'Lestaurtinib' of Supplementary Table 1),run:Lestaurtinib_02601_R3,Plate:MR018",44.4 nM
same,potency estimated from few doses,"compound concentrations:100 nM and 1000 nM (sheet 'Lestaurtinib' of Supplementary Table 1),run:Lestaurtinib_02606_R2,Plate:MR019",52 nM
same,potency estimated from few doses,"compound concentrations:100 nM and 1000 nM (sheet 'Lestaurtinib' of Supplementary Table 1),run:Lestaurtinib_02606_R3,Plate:MR019",60.4 nM
same,potency estimated from few doses,"compound concentrations:100 nM and 1000 nM (sheet 'Lestaurtinib' of Supplementary Table 1),run:Lestaurtinib_02624_R2,Plate:MR020",61.1 nM
same,potency estimated from few doses,"compound concentrations:100 nM and 1000 nM (sheet 'Lestaurtinib' of Supplementary Table 1),run:Lestaurtinib_02624_R3,Plate:MR020",55.5 nM
same,potency estimated from few doses,"compound concentrations:100 nM and 1000 nM (sheet 'Lestaurtinib' of Supplementary Table 1),run:Lestaurtinib_02724_R2,Plate:MR021",51.2 nM
same,potency estimated from few doses,"compound concentrations:100 nM and 1000 nM (sheet 'Lestaurtinib' of Supplementary Table 1),run:Lestaurtinib_02724_R3,Plate:MR021",61.2 nM
same,potency estimated from few doses,"compound concentrations:100 nM and 1000 nM (sheet 'Lestaurtinib' of Supplementary Table 1),run:Lestaurtinib_02741_R1,Plate:MR023",77.1 nM
same,potency estimated from few doses,"compound concentrations:100 nM and 1000 nM (sheet 'Lestaurtinib' of Supplementary Table 1),run:Lestaurtinib_02741_R2,Plate:MR023",85.4 nM
same,potency estimated from few doses,"compound concentrations:100 nM and 1000 nM (sheet 'Lestaurtinib' of Supplementary Table 1),run:Lestaurtinib_02741_R3,Plate:MR023",77.2 nM
same,potency estimated from few doses,"compound concentrations:100 nM and 1000 nM (sheet 'Lestaurtinib' of Supplementary Table 1),run:Lestaurtinib_02748_R1,Plate:MR024",67.4 nM
same,potency estimated from few doses,"compound concentrations:100 nM and 1000 nM (sheet 'Lestaurtinib' of Supplementary Table 1),run:Lestaurtinib_02748_R2,Plate:MR024",46.2 nM
same,potency estimated from few doses,"compound concentrations:100 nM and 1000 nM (sheet 'Lestaurtinib' of Supplementary Table 1),run:Lestaurtinib_02748_R3,Plate:MR024",66.5 nM
same,potency estimated from few doses,"compound concentrations:100 nM and 1000 nM (sheet 'Lestaurtinib' of Supplementary Table 1),run:Lestaurtinib_02752_R1,Plate:MR025",48.7 nM
same,potency estimated from few doses,"compound concentrations:100 nM and 1000 nM (sheet 'Lestaurtinib' of Supplementary Table 1),run:Lestaurtinib_02765_R2,Plate:MR026",131 nM
same,potency estimated from few doses,"compound concentrations:100 nM and 1000 nM (sheet 'Lestaurtinib' of Supplementary Table 1),run:Lestaurtinib_02765_R3,Plate:MR026",71.7 nM
same,potency estimated from few doses,"compound concentrations:100 nM and 1000 nM (sheet 'Lestaurtinib' of Supplementary Table 1),run:Lestaurtinib_02766_R1,Plate:MR027",47.5 nM
same,potency estimated from few doses,"compound concentrations:100 nM and 1000 nM (sheet 'Lestaurtinib' of Supplementary Table 1),run:Lestaurtinib_02766_R2,Plate:MR027",37.3 nM
same,potency estimated from few doses,"compound concentrations:100 nM and 1000 nM (sheet 'Lestaurtinib' of Supplementary Table 1),run:Lestaurtinib_02766_R3,Plate:MR027",47 nM
same,potency estimated from few doses,"compound concentrations:100 nM and 1000 nM (sheet 'Lestaurtinib' of Supplementary Table 1),run:Lestaurtinib_02768_R1,Plate:MR028",48.3 nM
same,potency estimated from few doses,"compound concentrations:100 nM and 1000 nM (sheet 'Lestaurtinib' of Supplementary Table 1),run:Lestaurtinib_02768_R2,Plate:MR028",49.7 nM
same,potency estimated from few doses,"compound concentrations:100 nM and 1000 nM (sheet 'Lestaurtinib' of Supplementary Table 1),run:Lestaurtinib_02768_R3,Plate:MR028",57.7 nM
same,potency estimated from few doses,"compound concentrations:100 nM and 1000 nM (sheet 'Lestaurtinib' of Supplementary Table 1),run:Lestaurtinib_02795_R1,Plate:MR022",67.2 nM
same,potency estimated from few doses,"compound concentrations:100 nM and 1000 nM (sheet 'Lestaurtinib' of Supplementary Table 1),run:Lestaurtinib_02795_R2,Plate:MR022",73.9 nM
same,potency estimated from few doses,"compound concentrations:100 nM and 1000 nM (sheet 'Lestaurtinib' of Supplementary Table 1),run:Lestaurtinib_02802_R1,Plate:MR029",52.5 nM
same,potency estimated from few doses,"compound concentrations:100 nM and 1000 nM (sheet 'Lestaurtinib' of Supplementary Table 1),run:Lestaurtinib_02802_R2,Plate:MR029",43.8 nM
same,potency estimated from few doses,"compound concentrations:100 nM and 1000 nM (sheet 'Lestaurtinib' of Supplementary Table 1),run:Lestaurtinib_02896_R3,Plate:MR030",88 nM
same,potency estimated from few doses,"compound concentrations:100 nM and 1000 nM (sheet 'Lestaurtinib' of Supplementary Table 1),run:Lestaurtinib_03172_R1,Plate:MR031",51.8 nM
